In PubChem BioAssay (EPA / NIEHS):
Values joined by “and” are separate entries in the source; they are usually repeats but may differ in a detail not shown here. Identical values can stand only once. Where a structure was tested more than once in an assay, its records may differ in their call. Active and inactive are the calls of the source. How the source made its calls: active means hit-call score of the fitted dose curve at least 0.9, where 1 is the maximum; inactive means score below 0.9.

read-out: not listed separately; experiment: BSK_4H_SRB: Viability Assessment in the BioMAP Diversity Plus: 4H Assay (AID 2283027); details: primary human endothelial cells (HUVEC);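 further: cells exposed to compound for 24 h before staining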;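 on AC50: curves fitted both ways versus DMSO so AC50 may be loss or gain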
How it was run: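 Absorbance at 560 nm of SRB-stained total protein served as the viability read-out in confluent primary human umbilical vein endothelium 24 h after chemical treatment. Curves were fitted bidirectionally against DMSO as negative control.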

Question: With `OCC(F)(F)C(F)(F)C(F)(F)C(F)F` as the compound, how does the outcome read?
Answer: The outcome was “inactive”.

Question: For `Oc1ccc(Nc2ccccc2)cc1`, which outcome is on record?
Answer: The outcome was “inactive”.

Question: For `O=C(O)C(F)(F)C(F)(F)OC(F)(F)F`, which outcome is on record?
Answer: The outcome was “inactive”.

Question: Which AC50 does the source give for `CCCCCCOC(=O)c1ccccc1O` here?
Answer: The AC50 was 44.2 µM (active) and 42.6 µM (active).

Question: For `O=S(=O)(O)C(F)(F)C(F)(F)C(F)(F)C(F)(F)C(F)(F)C(F)(F)C(F)(F)F`, which outcome is on record?
Answer: The outcome was “inactive”.

Question: With `O=C(O)C(F)(F)C(F)(F)C(F)(F)C(F)(F)F` as the compound, how does the outcome read?
Answer: The outcome was “inactive”.

Question: Which outcome does the source give for `O=C(O)C(F)(F)C(F)(F)C(F)(F)F` here?
Answer: Its outcome is “inactive”.

Question: With `C=CC(F)(F)C(F)(F)C(F)(F)C(F)(F)C(F)(F)C(F)(F)C(F)(F)C(F)(F)C=C` as the compound, how does the outcome read?
Answer: Its outcome is “inactive”.

Question: Which outcome does the source give for `CC(=O)Nc1ccc(N=Nc2cc(C)ccc2O)cc1` here?
Answer: Its outcome is “inactive”.

Question: With `N=C(N)C(F)(F)C(F)(F)C(F)(F)C(F)(F)C(F)(F)C(F)(F)C(F)(F)F` as the compound, how does the AC50 read?
Answer: Its AC50 is 48.5 µM (active).

Question: And the outcome?
Answer: Its outcome is “inactive”.

Question: Which AC50 does the source give for `O=C(O)C(F)(F)C(F)(F)C(F)(F)C(F)(F)C(F)(F)C(F)(F)C(F)(F)C(F)(F)Cl` here?
Answer: Its AC50 is 49.7 µM (active) and 52.2 µM (active).

Question: With `O=P(O)(O)OCCC(F)(F)C(F)(F)C(F)(F)C(F)(F)C(F)(F)C(F)(F)F` as the compound, how does the outcome read?
Answer: Its outcome is “inactive”.

Question: Which outcome does the source give for `CCCCCCCOC(=O)c1ccccc1C(=O)OCCCCCCC` here?
Answer: The outcome was “inactive”.

Question: Which AC50 does the source give for `CCCCCCCCCCCCCCCC[N+](C)(C)Cc1ccccc1` here?
Answer: Its AC50 is 5.09 µM (active).

Question: For `FC(F)(F)C(F)(F)C(F)(F)CI`, which outcome is on record?
Answer: Its outcome is “inactive”.

Question: Which outcome does the source give for `O=C(O)C(F)(F)C(F)(F)C(F)(F)C(F)(F)C(F)(F)C(F)(F)C(F)(F)C(F)(F)C(F)(F)C(F)(F)C(F)(F)C(F)(F)C(F)(F)F` here?
Answer: Its outcome is “inactive”.

Question: Which AC50 does the source give for `O=C(O)C(F)(F)C(F)(F)C(F)(F)C(F)(F)C(F)(F)C(F)(F)C(F)(F)C(F)(F)C(F)(F)C(F)(F)C(F)(F)C(F)(F)F` here?
Answer: The AC50 was 21.7 µM (active) and 18 µM (active).

Question: Which outcome does the source give for `CC(C)(C)C(=O)CC(=O)C(F)(F)C(F)(F)C(F)(F)F` here?
Answer: Its outcome is “inactive”.

Question: With `FC(F)(F)C(F)(F)C(F)(F)C(F)(F)C(F)(F)C(F)(F)CC1CO1` (stereo not drawn) as the compound, how does the outcome read?
Answer: The outcome was “inactive”.

Question: For `O=C(O)C(F)(F)C(F)(F)C(F)(F)C(F)(F)C(F)(F)C(F)(F)C(F)(F)C(F)(F)C(F)(F)C(F)F`, which AC50 is on record?
Answer: Its AC50 is 48.6 µM (active) and 45.8 µM (active).

Question: Which outcome does the source give for `O=C(O)C(F)(OC(F)(F)C(F)(OC(F)(F)C(F)(OC(F)(F)C(F)(F)C(F)(F)F)C(F)(F)F)C(F)(F)F)C(F)(F)F` (stereo not drawn) here?
Answer: The outcome was “inactive”.

Question: With `FC(F)(F)C(F)(F)C(F)(F)C(F)(F)C(F)(F)CCI` as the compound, how does the outcome read?
Answer: The outcome was “inactive”.

read-out: not listed separately; experiment: BSK_BE3C_SRB: Viability Assessment in the BioMAP Diversity Plus: BE3C Assay (AID 2283028); details: primary human bronchial epithelial cells;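 on AC50: fitted both ways so AC50 may mark signal gain or loss versus DMSO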
How it was run: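 Cytotoxicity read-out: SRB (0.1%) staining of TCA-fixed (10%) human lung bronchial epithelial cells, absorbance 560 nm, 24 h post-dosing. Curves fitted both directions relative to DMSO.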

Question: With `Oc1ccc(Nc2ccccc2)cc1` as the compound, how does the outcome read?
Answer: The outcome was “inactive”.

Question: With `O=S(=O)(O)C(F)(F)C(F)(F)C(F)(F)C(F)(F)C(F)(F)C(F)(F)C(F)(F)F` as the compound, how does the outcome read?
Answer: Its outcome is “inactive”.

Question: With `O=C(O)C(F)(F)C(F)(F)C(F)(F)F` as the compound, how does the outcome read?
Answer: Its outcome is “inactive”.

Question: With `CC(=O)Nc1ccc(N=Nc2cc(C)ccc2O)cc1` as the compound, how does the outcome read?
Answer: Its outcome is “inactive”.

Question: With `N=C(N)C(F)(F)C(F)(F)C(F)(F)C(F)(F)C(F)(F)C(F)(F)C(F)(F)F` as the compound, how does the outcome read?
Answer: Its outcome is “inactive”.

Question: With `CCCCCCCOC(=O)c1ccccc1C(=O)OCCCCCCC` as the compound, how does the outcome read?
Answer: Its outcome is “inactive”.

Question: Which outcome does the source give for `O=C(O)C(F)(F)C(F)(F)C(F)(F)C(F)(F)C(F)(F)C(F)(F)C(F)(F)C(F)(F)C(F)(F)C(F)(F)C(F)(F)C(F)(F)C(F)(F)F` here?
Answer: Its outcome is “inactive”.

Question: For `O=C(O)C(F)(F)C(F)(F)C(F)(F)C(F)(F)C(F)(F)C(F)(F)C(F)(F)C(F)(F)C(F)(F)C(F)(F)C(F)(F)C(F)(F)F`, which outcome is on record?
Answer: Its outcome is “inactive”.

Question: For `FC(F)(F)C(F)(F)C(F)(F)C(F)(F)C(F)(F)C(F)(F)CC1CO1` (stereo not drawn), which outcome is on record?
Answer: Its outcome is “inactive”.

Question: For `O=C(O)C(F)(F)C(F)(F)C(F)(F)C(F)(F)C(F)(F)C(F)(F)C(F)(F)C(F)(F)C(F)(F)C(F)F`, which AC50 is on record?
Answer: Its AC50 is 21 µM (active) and 20.7 µM (active).

Question: With `O=C(O)C(F)(OC(F)(F)C(F)(OC(F)(F)C(F)(OC(F)(F)C(F)(F)C(F)(F)F)C(F)(F)F)C(F)(F)F)C(F)(F)F` (stereo not drawn) as the compound, how does the outcome read?
Answer: Its outcome is “inactive”.

read-out: Thrombomodulin, THBD (gene 7056); experiment: BSK_3C_Thrombomodulin: BioMAP Diversity Plus: 3C Assay for Thrombomodulin Biomarker Activity (AID 2283029); details: primary human endothelial cells (HUVEC); actives raise or lower the signal
How it was run: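 Primary human umbilical vein endothelial cells (3C system) were exposed to chemical for 24 h, then thrombomodulin levels were measured by ELISA. Activity was fitted bidirectionally against the DMSO negative control as baseline.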

Question: Which outcome does the source give for `OCC(F)(F)C(F)(F)C(F)(F)C(F)F` here?
Answer: The outcome was “inactive”.

Question: For `Oc1ccc(Nc2ccccc2)cc1`, which outcome is on record?
Answer: Its outcome is “inactive”.

Question: For `O=C(O)C(F)(F)C(F)(F)OC(F)(F)F`, which outcome is on record?
Answer: Its outcome is “inactive”.

Question: With `CCCCCCOC(=O)c1ccccc1O` as the compound, how does the outcome read?
Answer: The outcome was “inactive”.

Question: For `O=S(=O)(O)C(F)(F)C(F)(F)C(F)(F)C(F)(F)C(F)(F)C(F)(F)C(F)(F)F`, which outcome is on record?
Answer: The outcome was “inactive”.

Question: Which AC50 does the source give for `O=C(O)C(F)(F)C(F)(F)C(F)(F)C(F)(F)F` here?
Answer: The AC50 was 31.2 µM (active).

Question: And the outcome?
Answer: The outcome was “inactive”.

Question: For `O=C(O)C(F)(F)C(F)(F)C(F)(F)F`, which outcome is on record?
Answer: The outcome was “inactive”.

Question: For `C=CC(F)(F)C(F)(F)C(F)(F)C(F)(F)C(F)(F)C(F)(F)C(F)(F)C(F)(F)C=C`, which outcome is on record?
Answer: The outcome was “inactive”.

Question: With `CC(=O)Nc1ccc(N=Nc2cc(C)ccc2O)cc1` as the compound, how does the AC50 read?
Answer: Its AC50 is 7.5 µM (active).

Question: With `N=C(N)C(F)(F)C(F)(F)C(F)(F)C(F)(F)C(F)(F)C(F)(F)C(F)(F)F` as the compound, how does the outcome read?
Answer: The outcome was “inactive”.

Question: With `O=C(O)C(F)(F)C(F)(F)C(F)(F)C(F)(F)C(F)(F)C(F)(F)C(F)(F)C(F)(F)Cl` as the compound, how does the AC50 read?
Answer: The AC50 was 48.5 µM (active) and 45.4 µM (active).

Question: Which outcome does the source give for `O=P(O)(O)OCCC(F)(F)C(F)(F)C(F)(F)C(F)(F)C(F)(F)C(F)(F)F` here?
Answer: The outcome was “inactive”.

Question: For `CCCCCCCOC(=O)c1ccccc1C(=O)OCCCCCCC`, which outcome is on record?
Answer: The outcome was “inactive”.

Question: For `CCCCCCCCCCCCCCCC[N+](C)(C)Cc1ccccc1`, which AC50 is on record?
Answer: The AC50 was 5.17 µM (active).

Question: With `FC(F)(F)C(F)(F)C(F)(F)CI` as the compound, how does the outcome read?
Answer: Its outcome is “inactive”.

Question: With `O=C(O)C(F)(F)C(F)(F)C(F)(F)C(F)(F)C(F)(F)C(F)(F)C(F)(F)C(F)(F)C(F)(F)C(F)(F)C(F)(F)C(F)(F)C(F)(F)F` as the compound, how does the outcome read?
Answer: Its outcome is “inactive”.

Question: Which results are given for `O=C(O)C(F)(F)C(F)(F)C(F)(F)C(F)(F)C(F)(F)C(F)(F)C(F)(F)C(F)(F)C(F)(F)C(F)(F)C(F)(F)C(F)(F)F`?
Answer: AC50: 0.928 µM (active); outcome: inactive

Question: With `CC(C)(C)C(=O)CC(=O)C(F)(F)C(F)(F)C(F)(F)F` as the compound, how does the AC50 read?
Answer: Its AC50 is 41.2 µM (active) and 47.3 µM (active).

Question: For `FC(F)(F)C(F)(F)C(F)(F)C(F)(F)C(F)(F)C(F)(F)CC1CO1` (stereo not drawn), which outcome is on record?
Answer: The outcome was “inactive”.

Question: For `O=C(O)C(F)(F)C(F)(F)C(F)(F)C(F)(F)C(F)(F)C(F)(F)C(F)(F)C(F)(F)C(F)(F)C(F)F`, which AC50 is on record?
Answer: The AC50 was 49.3 µM (active) and 46.1 µM (active).

Question: For `O=C(O)C(F)(OC(F)(F)C(F)(OC(F)(F)C(F)(OC(F)(F)C(F)(F)C(F)(F)F)C(F)(F)F)C(F)(F)F)C(F)(F)F` (stereo not drawn), which outcome is on record?
Answer: The outcome was “inactive”.

Question: With `FC(F)(F)C(F)(F)C(F)(F)C(F)(F)C(F)(F)CCI` as the compound, how does the outcome read?
Answer: The outcome was “inactive”.
